Source: PubChem BioAssay AID743093 (The Scripps Research Institute Molecular Screening Center, 2013)
Out of some 150,000 compounds screened, about 100 (0.067%) were called active. The full list was thinned out, with actives kept by preference. A number with no mark means an inactive call.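 The calls were made as follows: active = inhibition above the mean plus 3 SD of compounds within the control limits, set per campaign (cut at about 38% in these data); inactive = the rest.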

assay: reduced ATP in mature Plasmodium gametocytes – ATP luminescence, HTS, primary screen (AID 743093);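 also: 0% = DMSO wells and 100% = medium only without gametocytes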; settings: P. falciparum stage V gametocytes, 24 h, at 10.9 µM, hits give high values

SMILES	inhibition
CCSCc1nc(N)nc(NCCc2ccccc2)n1	-2.31%
CCOC(=O)c1cnc(COc2ccccc2Cl)[nH]c1=O	-10.2%
CC(=O)Nc1ccc(Oc2ccc3c(c2)C(=O)NC3=O)cc1	10.6%
CC(C)CC(CCc1ccccc1)OS(N)(=O)=O (configuration not stated)	-58.7%
CCOc1ccc(-n2c(SCC(N)=O)nnc2-c2ccco2)cc1	-6.2%
CCNC(=O)CCc1nc(-c2ccc(C)cc2)no1	-1.21%
Cc1cc(C)n(-c2ccc3nncn3n2)n1	38.2% (active)
O=C1N[C@@H](Cc2ccccc2)C(=O)N2[C@H]1C[C@]1(Br)c3ccccc3N(S(=O)(=O)c3ccccc3)[C@H]21	12.6%
COc1ccc(-c2cc3ncccc3cn2)cc1	-25%
CC(C)=CCN1CCN(CCCc2ccccc2)CC1CCO (configuration not stated)	26.8%
COc1ccc(CCNC(=O)C2CCCN2C(=O)Nc2ccccc2)cc1OC (configuration not stated)	11.4%
COc1ccc(NC(=O)C2C3CCC(O3)C2C(=O)O)cc1OC (configuration not stated)	7.46%
CC(=O)NCC(=O)NC1CCCc2c1cnn2-c1ccccc1F (configuration not stated)	-0.98%
O=c1[nH]cnc(O)c1C(c1ccc(F)cc1)c1c(O)nc[nH]c1=O	0.56%
COc1ccc(N2CCN(C(=O)c3cccs3)CC2)cc1	-16.6%
COc1ccccc1-n1c(SCC(=O)O)nc2sc3c(c2c1=O)CCC3	-0.96%
CC(=O)N1CCC(N(C(=O)Nc2ccc(Cl)cc2)C(C)C)CC1	-9.52%
O=C1CC(=O)Nc2cc(S(=O)(=O)N3CCN(c4cccc(C(F)(F)F)c4)CC3)ccc2N1	38.8% (active)
CCOC(=O)C1=C(c2ccc(OC)cc2)C(=O)c2ccccc2C1=O	-27.7%
CCc1nnc(NS(=O)(=O)c2ccc(NC(=O)c3cccc(OC(F)(F)C(F)F)c3)cc2)s1	-3.99%
COc1ccc(C(C)NC(=O)C2CCCC2)cc1 (configuration not stated)	7.38%

SMILES	inhibition
C=CC[C@@H](CC(=O)N[C@@H](CO)Cc1ccccc1)C(=O)NCCOC(=O)[C@@H](CC=C)CC(=O)OC(C)(C)C	-18.1%
COc1cc(NC(=O)c2ccc(-c3csc(C)n3)cc2)c(OC)cc1Cl	-9.66%
CCOc1cc(/C=N/Nc2cc(C)nc3ccc(C)cc23)ccc1O	10.4%
COc1ccc2ccn(C)c2c1	3.29%
COc1ccc(-c2sc3ccc(OC)cc3c2C#Cc2ccccn2)cc1	11.6%
CC1=CC(C)(C)NC(=S)N1NC(=O)c1ccccc1Cl	-21.8%
O=C(N[C@@H](Cc1ccccc1)C(=O)OCc1ccccc1)c1nc[nH]c1C(=O)N[C@@H](Cc1ccccc1)C(=O)OCc1ccccc1	0.44%
CN1CCN(c2ccc(S(=O)(=O)N3CCOCC3)cc2NC(=O)CCc2ccccc2)CC1	-2.86%
O=C(CN1CCCCCC1)Nc1ccc(Br)cc1[N+](=O)[O-]	-7.18%
Cc1cccc(C)c1OCCN1CCOCC1	-12.2%
CCC1=NN2C(=N)/C(=C/c3cc(C)n(-c4ccccc4)c3C)C(=O)N=C2S1	20.8%
O=C(CN1CCCCCC1)Nc1c(Cl)cc(Cl)cc1Cl	-23.1%
CCc1cc(CNC(=O)CC2C(=O)NCCN2Cc2ccccc2C(F)(F)F)on1 (configuration not stated)	-0.11%
Cc1ccccc1NC(=O)N1CCCC1C(=O)NCc1ccccc1 (configuration not stated)	1.78%
Cc1cc(C)cc(NC(=O)NC2CCN(CC(=O)Nc3cccc(Cl)c3C)CC2)c1	-10.3%
O=C(CCl)N(Cc1cccc([N+](=O)[O-])c1)c1cccc(Cl)c1	-7.41%
COc1cc(NC(=O)c2ccc(CNc3c(N4CCCC4)c(=O)c3=O)cc2)cc(OC)c1OC	-11.3%
Cc1cc(F)ccc1NC(=O)C(C)n1c2ccccc2c2nc(=O)cc(C)n21 (configuration not stated)	-11.9%
CCOC(=O)c1c(C)[nH]c(=S)c(C#N)c1-c1ccccc1	-28.7%
COC(=O)CN1C(=O)[C@H]2[C@@H](C3CC3)N3C(=O)CN(Cc4ccc(-c5ccccc5)cc4)C(=O)[C@@]3(Cc3ccccc3)[C@H]2C1=O	-19.5%
Cc1cc2nc3n(c2cc1C)CC1CC(C(=O)NCCC(C)C)N(C)C31 (configuration not stated)	6.88%

SMILES	inhibition
O=C(CNc1ccc(F)cc1F)NC(=O)NCc1ccco1	-14.3%
Cc1cc(N2CCN(c3ccccc3)CC2)nc(N2CCOCC2)n1	-32.2%
O=C(c1ccc(F)cc1)n1cc(C(=S)N2CCOCC2)c2ccccc21	0.53%
CCOC(=O)[C@H]1[C@H]2COc3cc(OC)ccc3[C@@H]2N2C(=O)CN(Cc3ccc(Cl)cc3)C(=O)[C@@]12C	-23.5%
O=[N+]([O-])c1ccc(NC(=S)N2CCN(c3ccccn3)CC2)cc1	3.29%
COC(=O)[C@]1(C)N[C@H](c2ccc(-c3ccc(Cl)c(Cl)c3)cc2)[C@@H]2C(=O)N(C)C(=O)[C@@H]21	15.7%
COc1ccc(C(C(=O)NC(C)(C)C)N(C(=O)Cn2nnc3ccccc32)c2ccc(C(C)=O)cc2)cc1O (configuration not stated)	8.85%
COc1cccc(CNc2ncc(-c3ccccc3)n2C)c1	-4.96%
COc1ccc(CNC(=O)C2CCCC2)cc1	-3.19%
COc1ccc(OC)c(C(=O)NC(CC(N)=O)c2ccc(N3CCC(N4CCCCC4)CC3)c([N+](=O)[O-])c2)c1 (configuration not stated)	0.29%
COc1ccc(CN(Cc2ccc(OC)cc2)C(=O)c2cccs2)cc1	2.88%
CC(=O)NS(=O)(=O)c1ccc(N/C(N)=N/c2nc(C)cc(C)n2)cc1	11.7%
CN(Cc1ccccc1)Cc1ccccc1F	19.5%
COc1ccc(N(CC(=O)NCCSCc2cccc(Cl)c2)S(C)(=O)=O)cc1	1.88%
Cn1c(Nc2cccc(Cl)c2)nc2ccccc21	-9.18%
CCOC(=O)c1c(N)sc2c1CCCC2=O	-6.75%
COC(=O)C1(C)NC(c2ccc(F)cc2)C2C(=O)N(c3ccccc3)C(=O)C21 (configuration not stated)	-19.3%
COc1ccc(S(=O)(=O)NCCCc2ccccc2)cc1	-6.3%
Cn1c(=O)c2c(-c3cccc(Br)c3)c(C#N)c(N)nc2n(C)c1=O	-18.2%
CCOc1cc2ccccc2cc1C(=O)Nc1ccccn1	3.24%
